The nature of assay [1]: qHTS profiling for inhibitors of Plasmodium falciparum proliferation (AID 504749).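 For activity, negative = inhibition: 0% = DMSO vehicle and full inhibition = artemisinin control.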 For all read-outs here: nearly all actives have a fitted effect of over 60% in size. Note: potency is the fitted concentration of half-maximal effect. Particulars: P. falciparum in erythrocytes, SYBR Green DNA, 72 h; for activity, negative = inhibition: at 28.7 µM (top of the series). Put shortly: (§1)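 Three-day growth assay of blood-stage parasites in erythrocytes (0.3% parasitemia, 2.5% hematocrit) at 37 C, 5% CO2, quantified by SYBR Green DNA staining after overnight detergent lysis.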
A general note: In qHTS, concentration-response curves come from the screen itself.

Assay [2] has as its system 3D7. The assay is described as above. Conditions: P. falciparum in erythrocytes, SYBR Green DNA, 72 h; series mostly up to 28.7 µM. Put shortly: as §1
For assay [3], the system named is 7G8. The description is as above. Conditions: P. falciparum in erythrocytes, SYBR Green DNA, 72 h; series mostly up to 28.7 µM. Put shortly:
as §1

Assay [4] deals with AA1029. Described as above. Conditions: P. falciparum in erythrocytes, SYBR Green DNA, 72 h; series mostly up to 28.7 µM. Put shortly:
as §1

Assay [5] has as its system AS120. Described as above. Conditions: P. falciparum in erythrocytes, SYBR Green DNA, 72 h; series mostly up to 28.7 µM. Put shortly:
as §1

The subject of assay [6] is ATS189. Described as above. Particulars: P. falciparum in erythrocytes, SYBR Green DNA, 72 h; series mostly up to 28.7 µM. Put shortly: as §1
The test system of assay [7] is ATS95. The assay is described as above. Conditions: P. falciparum in erythrocytes, SYBR Green DNA, 72 h; series mostly up to 28.7 µM. Put shortly: as §1
Assay [8] is described as follows: qHTS drug screen for cell cycle checkpoint inhibitors in PARPi-resistant BRCA-mutant ovarian cancer cell lines. (AID 1963452; calls by dose curve). Conditions: PEO1/OlaR viability, CellTiter-Glo luminescence, 96 h, stronger effect = lower value. Put shortly: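 PEO1, PEO4 and PEO1/OlaR ovarian cancer cells, 600 per well, exposed 96 h at 37C to a dilution series. Viability read by CellTiter-Glo luminescence, normalized to DMSO and empty wells; activity summarized as Z-AUC.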

In assay [9] the target is Nuclear receptor subfamily 1 group I member 2 (Homo sapiens) (UniProt O75469). The assay is described as follows: Dual reporter qHTS for antagonist of Pregnane X Receptor (hPXR) against the NCATS DSHEA and TCM libraries: Luminescence Readout (AID 1920060).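 Note: HepG2 cells carrying hPXR luciferase reporter stimulated with rifampicin at 2 µM; 0% is about no effect.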 Particulars: hPXR dual reporter cells, luciferase luminescence, antagonist mode; series mostly up to 40 µM. Put shortly:
(§2)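 Antagonist mode: rifampicin 2 uM final co-added with compounds to hPXR-LucHepG2 cells for 24 h at 37C. Viability by CellTiter-Fluor, Ex/Em 405/540 nm, 1 h; reporter by ONE-Glo luminescence.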

The nature of assay [10]: Dual reporter qHTS for antagonist of Pregnane X Receptor (hPXR) against the NCATS DSHEA and TCM libraries: Fluorescence Readout (AID 1920061). Note: 0% is about no effect. Conditions: PXR dual reporter cells, antagonist mode; series mostly up to 40 µM. Put shortly: as §2
The mark [11] stands for this setting: measured here: PEO1 parental Z-AUC.

Here are results for twelve molecules from PubChem BioAssay (NCATS).

The structures appear in SMILES notation. Results filed as inconclusive are left out. The source made the active and inactive calls. Unless noted, calls come from the whole dose curve; as a rule, active = well fitted curve in the direction sought with a large enough effect; inconclusive = small, poorly fitted or top-dose-only effect, or another doubt; inactive = no such curve, though single readings can be large; an effect the other way counts as inactive or inconclusive. Numbered stars: 1 amine (or outer) side, 2 acyl side, 3 side chain; on linkers, the order of the positions; unused ones are H or OH. Bridge positions count the residues as written; N and C are the ends. Square brackets hold non-standard residues; d marks the D form. Peptide text beside a SMILES is read from it. I, II: the chains in the order shown. Actinocin(9to1) = Cc1c2oc3c(C)ccc(C(=O)[*:1])c3nc-2c(C(=O)[*:2])c(N)c1=O; NMeV = CN[C@H](C(=O)O)C(C)C; Sar = CNCC(=O)O

Nuclear receptor subfamily 1 group I member 2 (Homo sapiens), sequence (O75469 whole entry, looked up): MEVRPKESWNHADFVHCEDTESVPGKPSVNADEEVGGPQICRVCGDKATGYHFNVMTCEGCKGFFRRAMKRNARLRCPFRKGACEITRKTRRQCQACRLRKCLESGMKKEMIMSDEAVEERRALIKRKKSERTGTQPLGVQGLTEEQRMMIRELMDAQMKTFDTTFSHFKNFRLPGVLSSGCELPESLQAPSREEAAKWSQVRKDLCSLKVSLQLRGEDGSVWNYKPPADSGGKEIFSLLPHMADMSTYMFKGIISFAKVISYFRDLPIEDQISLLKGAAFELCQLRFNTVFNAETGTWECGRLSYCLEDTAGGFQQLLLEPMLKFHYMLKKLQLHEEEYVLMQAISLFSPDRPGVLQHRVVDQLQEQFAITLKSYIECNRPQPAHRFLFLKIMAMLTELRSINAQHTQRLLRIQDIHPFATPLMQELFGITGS

Turning to `NC(=O)C(=O)N/N=C/c1ccc([N+](=O)[O-])o1`, the activity, negative = inhibition in [1] (parasite line A) is -26.1% (inactive); in [1] (parasite line B), -11.4% (inactive). The Potency entry in [2], in assay [3], in assay [4], in [5], in assay [6] and in [7] was “inactive” throughout.

Consider `CN(C)CC/C=C1/c2ccccc2COc2ccc(CC(=O)O)cc21`, for which the values for the Z-AUC in assay [8], in assay [8] (setting [11]) and in [8] (measured here: PEO4 Z-AUC) were -0.218 (inactive), 0.35 and -0.471, respectively.

As to `Cc1c2oc3c(C)ccc(C(=O)N[C@@H]4C(=O)N[C@H](C(C)C)C(=O)N5CCC[C@H]5C(=O)N(C)CC(=O)N(C)[C@@H](C(C)C)C(=O)O[C@@H]4C)c3nc-2c(C(=O)N[C@@H]2C(=O)N[C@H](C(C)C)C(=O)N3CCC[C@H]3C(=O)N(C)CC(=O)N(C)[C@@H](C(C)C)C(=O)O[C@@H]2C)c(N)c1=O` (I: T[dV]P[Sar][NMeV] / II: T[dV]P[Sar][NMeV]; ester I:1-I:C, II:1-II:C; linker I:N-II:N via Actinocin(9to1)), the Potency was 3.5 nM (active) in [1] (parasite line A); 6.3 nM (active) in assay [1] (parasite line B); 5.6 nM (active) in assay [2]; 1.3 nM (active) in assay [3]; 4.5 nM (active) in assay [4]; 4.5 nM (active) in assay [5]. The results for the Potency in assay [6] and in assay [7] were 3.2 nM (active) and 4 nM (active), respectively.

Consider `C[C@]12CC[C@@H]3c4ccc(O)cc4CC[C@H]3[C@@H]1CC[C@@H]2O`, for which the Z-AUC in assay [8] is 0.573 (inactive); in [8] (setting [11]), 0.0962; in [8] (measured here: PEO4 Z-AUC), 0.419. Besides, the figures for the activity, negative = inhibition in assay [1] (parasite line A) and in [1] (parasite line B) were 14.2% (inactive) and 10.8% (inactive), respectively. Moreover, the Potency entry in assay [2], in assay [3], in [4], in [5], in assay [6] and in [7] was “inactive” throughout.

On to `COC(=O)[C@@H]1CC2=CC(=O)CC[C@]2(C)[C@@]23O[C@@H]2C[C@@]2(C)[C@@H](CC[C@@]24CCC(=O)O4)[C@H]13`, for which the Z-AUC was -0.162 (inactive) in assay [8], -0.149 in assay [8] (setting [11]) and 0.317 in assay [8] (measured here: PEO4 Z-AUC). Also, the activity, negative = inhibition in assay [1] (parasite line A) was 8.39% (inactive); in [1] (parasite line B), 17.6% (inactive). Moreover, the Potency result in assay [2], in assay [3], in assay [4], in assay [5], in [6] and in [7] was “inactive” each time.

As for `CC(=O)OCC(=O)[C@@]12OC(C)(C)O[C@@H]1C[C@H]1[C@@H]3C[C@H](F)C4=CC(=O)C=C[C@]4(C)[C@@]3(F)[C@@H](O)C[C@@]12C`, the Z-AUC in assay [8] is -0.667 (inactive); in assay [8] (setting [11]), 0.136; in assay [8] (measured here: PEO4 Z-AUC) it was -0.783.

On to `C=CCc1ccc(O)c(OC)c1`, for which the outcome in assay [9] and in [10] was inactive. Besides, the values for the activity, negative = inhibition in assay [1] (parasite line A) and in [1] (parasite line B) were 9.84% (inactive) and 1.91% (inactive), respectively. The Potency result in [2], in [3], in [4], in [5], in assay [6] and in assay [7] was “inactive” in each case.

On to `O=c1[nH]c(=O)n([C@H]2C[C@H](O)[C@@H](CO)O2)cc1C(F)(F)F`, for which the Z-AUC in assay [8] was -0.642 (inactive); in [8] (setting [11]), -0.928; in [8] (measured here: PEO4 Z-AUC) it was -0.403.

As to `c1ccc(CNCCNCc2ccccc2)cc1`, the activity, negative = inhibition in assay [1] (parasite line A) was 2.06% (inactive); in assay [1] (parasite line B) it was 5.37% (inactive). In addition, the Potency entry in assay [2] was “inactive”. Also, in [3], the Potency is 10000 nM (active).

In the case of `Nc1nc2ncc(CNc3ccc(C(=O)N[C@@H](CCC(=O)O)C(=O)O)cc3)nc2c(=O)[nH]1`, the molecule was called inactive in assay [10].

With `CCCCCCc1ccc(O)cc1O`, the activity, negative = inhibition is 6.34% (inactive) in assay [1] (parasite line A) and 12.1% (inactive) in assay [1] (parasite line B). The Potency result in assay [2], in assay [3], in assay [4], in assay [5], in assay [6] and in assay [7] was “inactive” in each case.

Take `CC(C)(C)CC(C)(C)c1ccc(O)c(Cc2ccc(Cl)cc2Cl)c1`: the Potency in assay [1] (parasite line A) was 2000 nM (active); in assay [1] (parasite line B) it was 562 nM (active); in [2] it was 2240 nM (active); in assay [3], 447 nM (active); in assay [4] it was 891 nM (active); in assay [5], 501 nM (active). For the same molecule, the Potency in [6] was 794 nM (active); in [7], 2000 nM (active).
